Results on eleven compounds are retold here after PubChem BioAssay.

Broadly, the inhibition is the relative decrease from the control value, in per cent.

A number with no mark means an inactive call. The list shows a part of the results. Active and inactive are the calls of the source.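 How the source made its calls, unless noted: active means mean inhibition above 46.5%, the solvent-only control mean plus 3 SD; inactive means the rest.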

Experiment [1] has as its system transactivating tegument protein VP16 (Human herpesvirus 1). The experiment can be described thus: compounds suppressing VP16-driven luciferase signal – cell-based, luminescence, single concentration, counter-screen for SRC2 inhibitor project (AID 652007; in the data active means inhibition above about 36%). Particulars: cell-based VP16 transactivation luciferase reporter, at 8.9 µM, active compounds read high. On the technique in general: Counterscreens check selectivity or assay interference.

The target of experiment [2] is Nuclear receptor coactivator 2 (Homo sapiens) (UniProt Q15596). The experiment can be described thus: inhibition of GAL4-SRC2 driven luciferase expression – cell-based, luminescence, HEK293, triplicate, confirmation (AID 652008).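 Further: 0% = DMSO-treated cells and 100% = Gossypol at 36 µM.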 Conditions: HEK293 GAL4-SRC2 luciferase reporter, at 8.9 µM, active compounds read high. Background: Reporter assays use an easily measured gene product as a stand-in for the process of interest.

A short description of experiment [3]: BSA probe fluorescence interference – biochemical, TAMRA-labeled BSA, counter-screen for TCR-CD3 interaction inhibitor project (AID 652035; in the data active means inhibition above about 23%;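 further: 0% = buffer low control and 100% = reference high control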). Particulars: TAMRA-labeled BSA probe fluorescence counterscreen; at 9.4 µM; active compounds read high.
The test system of experiment [4] is T-cell receptor (TCR)-CD3 interaction, human. The experiment can be described thus: blockers of TCR binding to CD3 – biochemical, fluorescence, TAMRA-labeled TCR probe, confirmation (AID 652036; in the data active means inhibition above about 19%). Conditions: TAMRA-labeled TCR probe fluorescence binding assay; at 9.4 µM; active compounds read high.
A short description of experiment [5]: VP16-driven transactivation reporter suppression – cell-based, luminescence, HEK293, counter-screen for COUP-TFII antagonist project (AID 687007; in the data active means inhibition above about 13%). Conditions: HEK293 Gal4-VP16 luciferase reporter, at 8.5 µM, active compounds read high.
In experiment [6] the target is COUP transcription factor 2 (Homo sapiens) (UniProt P24468). Description: retest of COUP-TFII reporter suppressors – cell-based, luciferase reporter, HEK293, triplicate, confirmation (AID 687008;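 active means mean inhibition over three repeats above a set limit taken from the earlier primary screen, cut at about 38% in these data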;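 further: 100% = cells given the luciferase reporter alone without the COUP-TF2 vector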). Conditions: HEK293 NGFI-A luciferase reporter, luminescence; at 8.5 µM; active compounds read high.
Chain of COUP transcription factor 2 (Homo sapiens) (P24468 whole entry, looked up): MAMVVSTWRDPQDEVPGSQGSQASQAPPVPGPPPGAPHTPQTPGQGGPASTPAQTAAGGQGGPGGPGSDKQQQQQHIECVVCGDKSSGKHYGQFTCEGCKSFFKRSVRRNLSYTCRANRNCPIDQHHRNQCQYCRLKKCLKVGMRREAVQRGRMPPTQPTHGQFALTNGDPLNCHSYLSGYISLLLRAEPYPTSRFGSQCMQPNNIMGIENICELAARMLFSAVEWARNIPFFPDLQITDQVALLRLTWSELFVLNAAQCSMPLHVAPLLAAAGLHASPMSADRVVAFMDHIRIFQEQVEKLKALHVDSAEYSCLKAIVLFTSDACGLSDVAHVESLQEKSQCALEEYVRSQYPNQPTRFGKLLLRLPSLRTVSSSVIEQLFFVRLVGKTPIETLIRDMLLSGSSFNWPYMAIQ

Chain of Nuclear receptor coactivator 2 (Homo sapiens) (Q15596 whole entry, looked up, the tested form may be a part): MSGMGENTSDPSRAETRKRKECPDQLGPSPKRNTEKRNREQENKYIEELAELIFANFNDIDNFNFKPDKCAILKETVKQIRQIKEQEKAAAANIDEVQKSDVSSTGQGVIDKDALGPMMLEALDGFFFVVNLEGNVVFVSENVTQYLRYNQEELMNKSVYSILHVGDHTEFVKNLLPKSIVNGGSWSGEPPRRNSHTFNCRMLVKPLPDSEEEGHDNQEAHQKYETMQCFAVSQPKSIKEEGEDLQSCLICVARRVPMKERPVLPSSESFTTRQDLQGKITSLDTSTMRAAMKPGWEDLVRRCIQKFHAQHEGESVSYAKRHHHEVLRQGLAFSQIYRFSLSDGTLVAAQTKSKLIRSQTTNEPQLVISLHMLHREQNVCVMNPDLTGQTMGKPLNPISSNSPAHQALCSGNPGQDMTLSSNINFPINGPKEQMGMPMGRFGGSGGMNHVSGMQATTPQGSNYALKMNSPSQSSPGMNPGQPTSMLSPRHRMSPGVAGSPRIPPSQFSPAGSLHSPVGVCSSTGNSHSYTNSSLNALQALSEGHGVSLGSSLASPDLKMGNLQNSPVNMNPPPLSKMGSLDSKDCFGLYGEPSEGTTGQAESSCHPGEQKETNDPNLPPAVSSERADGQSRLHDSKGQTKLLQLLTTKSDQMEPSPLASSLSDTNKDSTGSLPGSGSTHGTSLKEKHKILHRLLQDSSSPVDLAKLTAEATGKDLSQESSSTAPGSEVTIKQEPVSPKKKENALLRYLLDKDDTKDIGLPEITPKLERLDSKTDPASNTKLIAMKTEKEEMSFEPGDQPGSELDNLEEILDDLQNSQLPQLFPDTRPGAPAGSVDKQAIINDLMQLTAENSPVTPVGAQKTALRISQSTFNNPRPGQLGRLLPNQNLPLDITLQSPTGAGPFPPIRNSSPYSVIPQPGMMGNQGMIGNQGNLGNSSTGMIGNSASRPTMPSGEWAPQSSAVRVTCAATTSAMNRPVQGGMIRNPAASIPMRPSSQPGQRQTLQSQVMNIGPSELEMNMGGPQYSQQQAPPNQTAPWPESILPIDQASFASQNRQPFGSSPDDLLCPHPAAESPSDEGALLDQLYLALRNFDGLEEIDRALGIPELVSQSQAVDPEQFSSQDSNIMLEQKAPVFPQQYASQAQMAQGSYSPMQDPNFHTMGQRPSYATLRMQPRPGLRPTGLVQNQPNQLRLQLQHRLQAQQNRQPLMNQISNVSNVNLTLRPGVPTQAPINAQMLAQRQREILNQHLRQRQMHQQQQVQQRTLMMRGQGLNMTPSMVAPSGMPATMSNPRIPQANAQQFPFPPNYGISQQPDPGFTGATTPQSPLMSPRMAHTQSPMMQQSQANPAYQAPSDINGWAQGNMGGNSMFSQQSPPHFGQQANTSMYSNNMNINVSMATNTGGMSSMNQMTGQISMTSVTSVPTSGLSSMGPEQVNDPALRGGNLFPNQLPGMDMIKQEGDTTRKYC

Regarding `Cc1ccc(NC(=O)C2CCC(C(C)(C)C)CC2)cc1S(=O)(=O)N1CCOCC1` (stereo unspecified), the results for the inhibition in experiment [1] and in experiment [2] were 3.84% and 12.3%, respectively.
For the compound `COc1ccc(Nc2nc(C)nc3c2oc2ccccc23)c(OC)c1`, the values for the inhibition in experiment [1] and in experiment [2] were 2.99% and 4.48%, respectively.
Taken in the same sequence, the figures for `CCC(C)[C@H](NC(=O)N1CCn2c1nc1ccccc12)C(=O)NCc1ccc(OC)cc1` (stereo partly specified) were -13% and 8.36%.
With `COc1ccccc1N(CC(=O)N/N=C(\C)c1ccccc1O)S(=O)(=O)c1ccc(C)cc1`, the inhibition is 12.9% in experiment [1], 25.4% in experiment [2], -17.6% in experiment [3] and 14.3% in experiment [4].
On to `CCCc1cc(=O)n2nc(N3CCC(C(=O)N4CCN(c5cccc(OC)c5)CC4)CC3)sc2n1`, for which the values for the inhibition in experiment [1] and in experiment [2] were -1.33% and 17.2%, respectively.
As for `COc1cccc(NC(=O)c2cc(Cl)nnc2Cl)c1`, the inhibition was 23.6% in experiment [1] and 44% in experiment [2].
For the compound `Cc1ccc(Cn2ccc(=O)c(OCc3c(Cl)cccc3Cl)c2C)cc1`, the inhibition in experiment [1] is 11.9%; in experiment [2], 13.3%.
For the compound `Cc1ccc2nc(-c3ccc(Br)cc3)cn2c1`, the inhibition in experiment [1] is 9.32%; in experiment [2], 78.4% (active); in experiment [5], -12.3%; in experiment [6] it was 19.1%.
For `Cc1c(NC(=O)COC(=O)C23CC4CC(CC(O)(C4)C2)C3)c(=O)n(-c2ccccc2)n1C`, the inhibition in experiment [1] is 2.86%; in experiment [2] it was 3.79%.
Taken in the same sequence, the figures for `Cc1ccc(S(=O)(=O)NNC(=O)c2sc(=S)n(C)c2C)cc1` were -4.43% and -17.1%.
For the compound `Cc1ccc(C(=O)NC(=S)Nc2ccc(-c3cc4ccccc4oc3=O)cc2)c(C)c1`, the results for the inhibition in experiment [1] and in experiment [2] were -3.58% and 19.5%, respectively.
